# Screens: PubChem BioAssay, National Center for Advancing Translational Sciences (NCATS)
# The full list was thinned out, with hits kept by preference.
# MARV entry inh: inhibitors of Marburg virus binding or cell entry; Marburg virus pseudotyped entry inhibition, cell reporter; Potency, µM (titrated, usually from 37.8 µM), for inactives: at the top dose activity change, negative = inhibition, actives largely listed as inhibitors; 300,000 compounds, 1.8% hits; calls by dose curve; tested in HEK293 cells; further: potency means the concentration at half of the fitted maximal effect; on the % scale 0 is the no-effect control and ±100 the full control effect
# Shiga toxin inh: Shiga toxin inhibition | 290,000 compounds, 9.2% hits | Vero cells, Shiga toxin protein synthesis inhibition reporter | inhibition, % at 38.7 µM; in the data active means inhibition mostly above about 28%, no sharp cut-off; inactive means mostly below about 43%; further: 0% is about no effect
# AMA1-RON2 inh: disrupts binding of P. falciparum AMA1 to RON2. AlphaScreen AMA1-biotinylated RON2 peptide binding. Potency, µM (highest dose often 58.2 µM), inactives show top-dose activity change, negative = inhibition, usual class: inhibitors. 360,000 compounds, 0.2% hits. AID 720542; active means well fitted inhibition curve with a large enough effect; inconclusive means small, poorly fitted or top-dose-only effect; inactive means no such curve, though single readings can be large or run the other way;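 further: potency means the concentration at half of the fitted maximal effect; 0% = vehicle wells and -100% = peptide control; nearly all actives have a fitted effect of over 45% in size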
#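 AMA1 (3D7) with his tag at 25 nM final met compounds first, then biotinylated RON2 peptide at 25 nM; detection used donor plus acceptor beads, 10 µg/mL apiece, read by AlphaScreen after 30 min at room temperature.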
# Lassa entry inh: inhibitors of Lassa virus binding or cell entry; Lassa virus pseudotype entry inhibition, cell reporter; Potency, µM (doses to about 37.9 µM), for inactives: at the top dose activity change, negative = inhibition, hits mostly inhibitors; 300,000 compounds, 1.2% hits; AID 540256; calls by dose curve; tested in HEK293 cells; further: potency means the concentration at half of the fitted maximal effect; on the % scale 0 is the no-effect control and ±100 the full control effect; nearly all actives have a fitted effect of over 50% in size
# CHX counter: counter-screen for Shiga toxin inhibitors: cycloheximide protein synthesis inhibition; cell reporter, cycloheximide protein synthesis inhibition counterscreen; 300,000 compounds, 12% hits; AID 2314; max response, %; in the data active means max response mostly above about 13%, no sharp cut-off; inactive means mostly below about 14%; further: read at 38.3 µM for the half of the compounds with a filed dose; 0% is about no effect
# * = called active by the depositor; ? = inconclusive; . = no result shown; + = active, no number; [ ] = remark or other dose.
SMILES,MARV entry inh,Shiga toxin inh,AMA1-RON2 inh,Lassa entry inh,CHX counter
CC(C)C(=O)O/N=C(\N)c1ccccn1,?,22,17%,9%,8
Cc1ccc(Nc2c(-c3ccc(N4CCOCC4)cc3)nc3cnccn23)cc1,2%[46.1 µM],44,-21%,?,7.8*
O=C(CNC(=O)c1cccc(-n2cnnn2)c1)Nc1ccc(F)c(F)c1,.,.,-3%,.,.
N/C(=N\OC(=O)CSc1ccccc1)c1ccccn1,.,99*,172%,.,79*
COP(=O)(OC)C(NC(=O)/C=C/c1ccccc1)C(Cl)(Cl)Cl (centres undefined),20%[46.1 µM],55*,3%,-9%,21
Cc1ccccc1OCC(=O)OCC(=O)c1cc(C)n(C2CC2)c1C,2%,.,-7%,-8%,.
N/C(=N\OC(=O)CCC1CCCC1)c1ccncc1,16%[46.1 µM],80,5%,11%,20*
Nc1cc(C2CCCC2)nn1-c1ccccc1,14%,104*,-5%,19%,46*
C=CCn1cccc(C(=O)Nc2ccc(OCC)cc2)c1=O,-48%[46.1 µM],95*,17%,?,35*
COc1ccc(NC(=O)Nc2ccc3nonc3c2)cc1,?,66*,6%,2%,34*
COc1ccc(C(=O)O)cc1Nc1nc2ccc(C)cc2n2cnnc12,23%[46.1 µM],.,.,.,.
COc1ccc(-n2nc(C(=O)N3CCN(c4cccc(C)c4C)CC3)c3c4ccccc4n(C)c3c2=O)cc1,-2%[46.1 µM],.,.,13%[46.1 µM],.
Cc1nc2ccc(S(=O)(=O)NCC(=O)Nc3ccc(F)cc3)cc2s1,.,3,6%,.,-7
COc1ccc(-n2c(C)c(C)c3c(NCCCO)ncnc32)cc1,?,71*,0%,?,43*
COc1ccc(CCNC(=O)c2n[nH]c3ccccc23)cc1,?,45*,-3%,?,47*
CCN(CC)c1ccc(-c2nnc(SCC(=O)Nc3ccccc3C#N)n2-c2ccccc2)cc1,?,-10,-9%,11µM*,-4
O=S1(=O)N=C(N(CCO)/N=C/c2ccc(Br)cc2)c2ccccc21,.,38,0%,.,-4
O=C(Nc1nc2ccccc2n1Cc1ccccc1)c1ccco1,?,27,-1%,-22%,26*
Cc1ccc(C)c(N(CC(=O)Nc2cc(Cl)ccc2Oc2ccccc2)S(C)(=O)=O)c1,13µM*,-10,-5%,?,-4
CC(=O)c1cc(C#N)c(SCc2ccc(F)cc2)nc1C,13%[46.1 µM],74,-7%,13%,6
O=C(N/N=C/c1cc2c(cc1Cl)OCO2)c1ccc2c(c1)OCCO2,0%[46.1 µM],70*,-6%,-24%[46.1 µM],42*
COc1nc2ccccc2c(=O)n1-c1ccc(Cl)cc1,10%,12,-20%,?,-1
Cc1ccccc1NC(=O)C(=O)NCC(c1ccc2c(c1)OCO2)N1CCN(c2ccccc2)CC1 (centres undefined),.,.,.,10µM*,.
Nc1c([N+](=O)[O-])c(=O)oc2ccccc12,-2%[46.1 µM],-6,-12%,15%[46.1 µM],6
Cc1c(CCCl)c(Cl)n2c(nc3ccccc32)c1C#N,5µM*,.,16%,11µM*,.
SMILES,MARV entry inh,Shiga toxin inh,AMA1-RON2 inh,Lassa entry inh,CHX counter
Cc1ccc2nc(NC(=O)c3ccc(-c4nc5ccccc5s4)s3)sc2c1,-5%,86*,-4%,24%,51*
O=C(Cc1ccc(NC2=NC3CS(=O)(=O)CC3S2)cc1)NCCc1ccccc1 (centres undefined),.,-5,-7%,.,1
O=C(Cc1ccc(OCc2ccccc2)cc1)NCc1ccc2c(c1)OCO2,.,.,1%,.,.
CC(=O)Nc1ccc(S(=O)(=O)N[C@@H](C)C(=O)OCC(=O)Nc2ccc3c(c2)OCCO3)cc1,.,.,-5%,.,.
O=Cc1ccc(-c2ccc(C(=O)O)cc2)o1,.,88*,8%,.,35*
CC(C)OCCCn1c(=O)c2ccccc2n2c(-c3cc(Cl)ccc3O)nnc12,8%[46.1 µM],.,.,6%[46.1 µM],.
Cc1cc(C)n2nc(C(=O)OCC(=O)Nc3ccc(F)cc3F)nc2n1,19%,.,-1%,?,.
CCCS(=O)(=O)N1CCN(Cc2ccc3c(c2)c2ccccc2n3CC)CC1,10µM*,-12,0%[11.6 µM],?,-1
COc1ccc(C2=NC(c3ccc(Cl)cc3)C(c3ccc(Cl)cc3)N2C(=O)N2CCNC(=O)C2)c(OC(C)C)c1 (centres undefined),.,-4,.,.,-2
